Data on 12 compounds can be found in PubChem BioAssay (NCATS).

Structures are written as SMILES. Where “and” joins values, the source holds several entries; their conditions need not be identical. Equal entries are not always repeated. Inconclusive results are not listed. Calls of active or inactive are those of the source. Unless noted, calls follow the shape of the dose curve; as a rule, active = well fitted curve in the direction sought with a large enough effect; inconclusive = small, poorly fitted or top-dose-only effect, or another doubt; inactive = no such curve, though single readings can be large; an effect the other way counts as inactive or inconclusive. A value given as a limit tells only on which side of the number the result lay.

Test [1] can be described thus: Cell Viability - NIH 3T3 (AID 541). Also: nearly all actives have a fitted effect of over 25% in size. Also: potency is read from the fitted curve at half-maximal effect.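 As to activity change, negative = cytotoxicity: plate controls were DMSO alone for no effect and tamoxifen positive control for full effect.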 The note with it: NIH 3T3 cell viability, qHTS; activity change, negative = cytotoxicity: at 92.2 µM (top of the series). The gist of the method:
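In this cytotoxicity screen, acute toxicity is scored as an ATP drop measured by CellTiter-Glo in NIH 3T3 fibroblasts following a 40 hr, 37 °C incubation with compound.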

Test [2] can be described thus: Cell Viability - LYMP2-022 (AID 987). Also: nearly all actives have a fitted effect of over 55% in size. Also: potency is read from the fitted curve at half-maximal effect. Summed up: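 In this qHTS cytotoxicity screen, compound titrations were incubated 24 hr at 37 C with human lymphoblastoid cells in complete medium. Luciferase-based ATP luminescence provided the viability signal.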
In test [3] the target is Estrogen receptor (Homo sapiens) (UniProt P03372). As to the kind of experiment: qHTS assay for small molecule antagonists of estrogen receptor alpha signaling (AID 588513; active = well fitted curve in the direction sought with a large enough effect in the signal ratio, with a control signal flat, not every such curve was filed as active; the % refers to the signal ratio; also: % is scaled to controls: 0 for no effect and ±100 for the full control effect). The gist of the method:
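Fluorescence from CCF4 substrate after 2 h at room temperature gave reporter activity; cells had been exposed to compound and 0.5nM 17-beta-estradiol for 18 h at 37 C. Hill-equation fitting yielded IC50 and maximal response.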

For test [4] the target is unchanged. As to the kind of experiment: qHTS assay for small molecule agonists of estrogen receptor alpha signaling (AID 588514; calls by dose curve;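 also: 0% = vehicle only and 100% = reference agonist; nearly all actives have a fitted effect of over 70% in size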). The gist of the method:
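Fluorescence from CCF4 cleavage reports ER-alpha-driven beta-lactamase expression in HEK 293 cells treated 18 hrs at 37 C. Data normalized to 17-beta-estradiol (20 nM) and DMSO, fitted to Hill equation.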

Test [5] addresses Bile acid receptor (Homo sapiens) (UniProt Q96RI1). Nature of the test: qHTS assay for small molecule agonists of farnesoid X receptor signaling (AID 588527; calls by dose curve;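 also: 0% = vehicle basal and 100% = reference agonist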). The settings on record: HEK293T FXR-UAS-bla, beta-lactamase ratio, 16 h; stronger effect = higher value. Summed up:
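Read-out: beta-lactamase reporter fluorescence with CCF4 substrate in GeneBLAzer FXR-UAS-bla HEK293T cells, after 16 h compound exposure at 37 C. Response scaled between DMSO basal (0%) and chenodeoxycholic acid at 100 uM (100%).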

In test [6] the target is Peroxisome proliferator-activated receptor delta (Homo sapiens) (UniProt Q03181). As to the kind of experiment: qHTS assay for small molecule agonists of peroxisome proliferator-activated receptor delta signaling (AID 588534; calls by dose curve;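 also: 0% = DMSO basal wells and 100% = positive control agonist at 10 µM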). The gist of the method:
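EC50 and efficacy values derive from Hill fits of a concentration series in a beta-lactamase reporter cell assay. Exposure is 18 hrs at 37 C, with CCF4 fluorescence as the readout.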

Test [7] can be described thus: qHTS assay for small molecule antagonists of peroxisome proliferator-activated receptor delta signaling (AID 588535; active = well fitted inhibition curve with a large enough effect in the signal ratio, with a control signal flat, not every such curve was filed as active; the % refers to the signal ratio;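 as to max response: cells co-treated with a PPAR-delta agonist as stimulator during compound exposure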). The note with it: HEK293T PPARd-UAS-bla, beta-lactamase FRET ratio, 18 h; 460 nm channel. The gist of the method: (§1)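 Compounds tested in titration on PPAR-delta-UAS-bla HEK293T cells grown in charcoal/dextran-stripped serum (2%); beta-lactamase activity read via CCF4 emission at 460 and 530 nm.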

Test [8] addresses Peroxisome proliferator-activated receptor delta (Homo sapiens) (UniProt Q03181). Described as above. The gist of the method:
as §1

Test [9] is described as follows: qHTS assay for small molecule agonists of the antioxidant response element (ARE) signaling pathway (AID 651741; active = well fitted activation curve with a large enough effect in the signal ratio; the % refers to the signal ratio; also: potency is read from the fitted curve at half-maximal effect). The gist of the method: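 Beta-lactamase reporter expression driven by the antioxidant response element in HepG2 cells was detected by fluorescence with LiveBLAzer B/G FRET substrate (2 h, room temperature) following 16 h compound treatment at 37 C.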

Test [10] in a line: qHTS assay for small molecule disruptors of the mitochondrial membrane potential - 1 hr assay (AID 651754; calls by dose curve; also: nearly all actives have a fitted effect of over 35% in size; also: potency is read from the fitted curve at half-maximal effect). Summed up: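 In this qHTS format, a 1 hr compound treatment of HepG2 cells precedes Mito-MPS staining, and membrane potential is judged from aggregate (red) against monomer (green) fluorescence intensity.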
Test [11] deals with Nuclear receptor ROR-gamma (Homo sapiens) (UniProt P51449). As to the kind of experiment: qHTS assay for small molecule antagonists of the retinoid-related orphan receptor gamma (ROR-gamma) signaling pathway (AID 651802). Also: nearly all actives have a fitted effect of over 60% in size. Also: potency is read from the fitted curve at half-maximal effect. The gist of the method: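 Doxycycline-induced reporter activity in engineered CHO cells (TET-inducible ROR, RORE-LUC) was measured by luminescence after 16hr compound exposure at 37C.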
Sequence of Nuclear receptor ROR-gamma (Homo sapiens) (P51449 whole entry, looked up): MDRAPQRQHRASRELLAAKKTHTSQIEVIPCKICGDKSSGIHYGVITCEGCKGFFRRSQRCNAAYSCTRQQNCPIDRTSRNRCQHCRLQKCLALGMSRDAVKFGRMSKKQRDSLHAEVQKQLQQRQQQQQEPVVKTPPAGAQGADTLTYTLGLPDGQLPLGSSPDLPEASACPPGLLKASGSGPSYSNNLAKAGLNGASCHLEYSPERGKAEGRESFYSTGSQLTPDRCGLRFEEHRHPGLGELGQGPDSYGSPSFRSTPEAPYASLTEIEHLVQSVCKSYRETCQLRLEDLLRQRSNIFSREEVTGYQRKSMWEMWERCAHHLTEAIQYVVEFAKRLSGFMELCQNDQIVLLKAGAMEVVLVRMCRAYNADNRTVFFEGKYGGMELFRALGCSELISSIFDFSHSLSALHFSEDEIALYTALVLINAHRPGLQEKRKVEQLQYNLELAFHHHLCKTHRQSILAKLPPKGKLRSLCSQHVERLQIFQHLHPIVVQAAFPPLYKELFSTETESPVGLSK

Test [12] can be described thus: Cell Viability - N2a (AID 540).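 Also: cells exposed to compound for 40 h at 37 °C; nearly all actives have a fitted effect of over 45% in size.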 Also: potency is read from the fitted curve at half-maximal effect.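 As to activity change, negative = cytotoxicity: plate controls were DMSO alone for no effect and tamoxifen control for full effect.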 The settings on record: N2a mouse neuroblastoma cell viability; activity change, negative = cytotoxicity: at 92.2 µM (top of the series). The gist of the method:
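In this qHTS cytotoxicity screen, ATP-dependent luciferase luminescence reports viable N2a cells after a 40 hr compound exposure in complete culture medium. Potencies are AC50 values from standard Hill equation fits.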

Test [13] is described as follows: qHTS assay for small molecule agonists of the antioxidant response element (ARE) signaling pathway measured by Nrf2-dependant transcriptional activity (AID 720636; active = well fitted curve in the direction sought with a large enough effect in the repeat runs; an effect the other way counts as inactive or inconclusive; also: % of control where 0% means no effect). The gist of the method: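 HepG2 ARE-luc reporter line, 1% dialyzed FBS; 6 hr attachment at 37 C, compound pinned in, 16 hr at 37 C/5% CO2; ONE-Glo, 30 min RT, luminescence read.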
Test [14] in a line: Cell Viability - MRC5 (AID 434; calls by dose curve;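 also: potency is read from the fitted curve at half-maximal effect; cells exposed to compound for 40 hours at 37 °C; potency reflects cytotoxicity seen as loss of intracellular ATP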). The note with it: MRC5 lung fibroblast viability, qHTS. Summed up: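 Decrease in intracellular ATP, quantified by luciferase light output, reflects compound toxicity toward MRC5 cells exposed for 40 hr in complete culture medium. Concentration-response curves, scaled between DMSO and 100 uM tamoxifen, gave AC50 values.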
Test [15] in a line: Cell Viability - LYMP2-025 (AID 976).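 Also: cells exposed to compound for 24 h at 37 °C.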 Also: potency is read from the fitted curve at half-maximal effect.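 As to activity change, negative = cytotoxicity: plate controls were DMSO only for no effect and tetraoctylammonium bromide control for full effect.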 The gist of the method:
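Luminescent ATP readout after 24 hr treatment of a human lymphoblastoid line (LYMP2-025, 2500 cells/well, 37 C). Reagent developed 30 min at room temperature; AC50 fitted with the Hill equation.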

For test [16], the target named is Retinoic acid receptor RXR-alpha (Homo sapiens) (UniProt P19793). As to the kind of experiment: qHTS assay for small molecule antagonists of retinoid X receptor alpha signaling (AID 588546; active = well fitted inhibition curve with a large enough effect in the signal ratio, with a control signal flat, not every such curve was filed as active; the % refers to the signal ratio; also: % is scaled to controls: 0 for no effect and ±100 for the full control effect). The settings on record: HEK293T RXRa-UAS-bla, beta-lactamase ratio, antagonist mode. Summed up: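 Beta-lactamase reporter inhibition, read as CCF4 fluorescence ratio (ex 405, em 460/530 nm) after 2 h at RT. HEK293T UAS-bla cells, 2500/well, were stimulated with 9-cis-RA at 500 or 100 nM final alongside test compound for 18 h at 37 C.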
Sequence of Retinoic acid receptor RXR-alpha (Homo sapiens) (P19793 whole entry, looked up): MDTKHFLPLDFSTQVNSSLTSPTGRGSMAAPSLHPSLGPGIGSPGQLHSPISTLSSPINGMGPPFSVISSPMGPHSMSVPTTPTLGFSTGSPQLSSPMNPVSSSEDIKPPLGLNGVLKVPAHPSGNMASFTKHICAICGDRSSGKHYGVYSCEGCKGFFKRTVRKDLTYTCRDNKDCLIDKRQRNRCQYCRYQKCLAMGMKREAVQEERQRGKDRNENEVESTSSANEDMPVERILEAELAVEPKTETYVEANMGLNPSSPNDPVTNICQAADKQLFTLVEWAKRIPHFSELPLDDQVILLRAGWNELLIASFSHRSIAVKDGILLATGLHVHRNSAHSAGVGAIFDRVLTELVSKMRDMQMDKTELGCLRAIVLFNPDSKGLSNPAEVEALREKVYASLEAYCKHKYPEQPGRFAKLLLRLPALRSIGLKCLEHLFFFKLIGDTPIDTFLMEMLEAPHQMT

Test [17] deals with Thyroid hormone receptor beta (Homo sapiens) (UniProt P10828). As to the kind of experiment: qHTS assay for small molecule antagonists of thyroid hormone receptor beta signaling (AID 588547; active = well fitted inhibition curve with a large enough effect in the signal ratio, with a control signal flat, not every such curve was filed as active; the % refers to the signal ratio;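 also: cells stimulated with 0.4 nM T3 agonist during compound exposure; % is scaled to controls: 0 for no effect and ±100 for the full control effect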). The note with it: TR-UAS-bla HEK293, beta-lactamase ratio, antagonist mode, 18 h. The gist of the method:
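TR-UAS-bla GripTite HEK293 cells in 2% charcoal/dextran FBS medium were preincubated 4 h at 37 C, given compound (0.59 nM to 92 uM) plus 0.4 nM T3 (final) for 18 h, then CCF4 for 2 h at RT; Hill fit gave IC50.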

Test [18] can be described thus: Cell Viability - LYMP2-010 (AID 981).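 Also: cells exposed to compound for 24 hours at 37 °C; nearly all actives have a fitted effect of over 55% in size.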 Also: potency is read from the fitted curve at half-maximal effect. Summed up: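 This 24 hr viability screen uses LYMP2-010 lymphoblastoid cells, quantifies ATP via luciferase luminescence, and derives AC50 from Hill fits of qHTS concentration-response data.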
Test [19] is described as follows: Cell Viability - LYMP2-018 (AID 985).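 Also: compound exposure lasted 24 hr at 37 °C; nearly all actives have a fitted effect of over 50% in size.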 Also: potency is read from the fitted curve at half-maximal effect.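 As to activity change, negative = cytotoxicity: plate controls were DMSO only for no effect and tetraoctylammonium bromide at 92 µM for full effect.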 Summed up:
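In this qHTS viability assay, cells are treated for 24 hr and cellular ATP is quantified by luciferase-based luminescence, with tetraoctylammonium bromide as positive control.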

The target in test [20] is Peroxisome proliferator-activated receptor gamma (Homo sapiens) (UniProt P37231). Nature of the test: qHTS assay for small molecule antagonists of peroxisome proliferator-activated receptor gamma signaling (AID 588537; active = well fitted inhibition curve with a large enough effect in the signal ratio, with a control signal flat, not every such curve was filed as active; the % refers to the signal ratio;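 also: reporter cells co-stimulated with 50 nM rosiglitazone agonist during compound treatment; % of control where 0% means no effect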). Summed up:
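HEK293 cells, PPAR-gamma-UAS-bla, 3000/well. Pre-incubation 6-6.5 h, 37 C. Compound titration with rosiglitazone 50 nM final, 16 h. CCF4 dye, 2 h RT, dual-emission fluorescence.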

Sequence of Estrogen receptor (Homo sapiens) (P03372 whole entry, looked up): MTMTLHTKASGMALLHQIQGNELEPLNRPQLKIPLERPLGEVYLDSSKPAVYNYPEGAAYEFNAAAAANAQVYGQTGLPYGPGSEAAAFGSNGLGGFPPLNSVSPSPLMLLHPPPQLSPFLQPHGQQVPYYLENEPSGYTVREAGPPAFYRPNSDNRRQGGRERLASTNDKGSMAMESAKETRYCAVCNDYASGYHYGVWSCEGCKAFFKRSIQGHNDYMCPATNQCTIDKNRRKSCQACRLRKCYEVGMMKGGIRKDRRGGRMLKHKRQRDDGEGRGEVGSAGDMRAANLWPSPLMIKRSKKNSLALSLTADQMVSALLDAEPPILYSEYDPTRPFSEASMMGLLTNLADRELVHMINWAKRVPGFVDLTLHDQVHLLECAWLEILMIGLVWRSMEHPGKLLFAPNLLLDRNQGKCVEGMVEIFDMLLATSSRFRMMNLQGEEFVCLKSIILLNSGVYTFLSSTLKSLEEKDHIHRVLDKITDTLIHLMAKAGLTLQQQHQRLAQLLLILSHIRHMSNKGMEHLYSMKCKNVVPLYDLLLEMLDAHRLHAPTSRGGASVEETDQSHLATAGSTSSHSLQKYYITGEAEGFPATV
Sequence of Peroxisome proliferator-activated receptor delta (Homo sapiens) (Q03181 whole entry, looked up): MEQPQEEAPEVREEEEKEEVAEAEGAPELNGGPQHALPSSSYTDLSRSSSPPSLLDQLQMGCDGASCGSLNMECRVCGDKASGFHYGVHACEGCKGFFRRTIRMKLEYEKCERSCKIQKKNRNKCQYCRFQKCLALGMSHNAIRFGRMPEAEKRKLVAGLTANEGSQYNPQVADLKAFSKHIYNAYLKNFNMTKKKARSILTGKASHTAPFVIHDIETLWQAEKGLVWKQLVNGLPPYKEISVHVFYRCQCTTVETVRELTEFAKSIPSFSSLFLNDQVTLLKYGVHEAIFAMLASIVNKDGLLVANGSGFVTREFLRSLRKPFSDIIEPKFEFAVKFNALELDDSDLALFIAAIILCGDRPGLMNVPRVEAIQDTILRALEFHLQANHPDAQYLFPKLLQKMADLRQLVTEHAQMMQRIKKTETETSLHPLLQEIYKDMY
Sequence of Thyroid hormone receptor beta (Homo sapiens) (P10828 whole entry, looked up): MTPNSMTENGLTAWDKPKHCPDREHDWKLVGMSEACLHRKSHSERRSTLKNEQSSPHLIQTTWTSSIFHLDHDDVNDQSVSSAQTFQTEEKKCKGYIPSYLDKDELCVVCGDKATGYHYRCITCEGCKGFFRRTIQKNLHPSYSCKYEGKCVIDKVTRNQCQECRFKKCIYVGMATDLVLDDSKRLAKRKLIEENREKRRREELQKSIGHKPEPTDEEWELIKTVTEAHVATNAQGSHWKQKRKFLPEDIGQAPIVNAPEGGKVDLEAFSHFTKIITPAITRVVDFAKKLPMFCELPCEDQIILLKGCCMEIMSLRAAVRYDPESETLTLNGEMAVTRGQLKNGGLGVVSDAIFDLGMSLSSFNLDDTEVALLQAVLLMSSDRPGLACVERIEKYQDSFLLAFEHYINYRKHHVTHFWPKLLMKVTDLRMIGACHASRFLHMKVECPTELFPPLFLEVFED
Sequence of Bile acid receptor (Homo sapiens) (Q96RI1 whole entry, looked up): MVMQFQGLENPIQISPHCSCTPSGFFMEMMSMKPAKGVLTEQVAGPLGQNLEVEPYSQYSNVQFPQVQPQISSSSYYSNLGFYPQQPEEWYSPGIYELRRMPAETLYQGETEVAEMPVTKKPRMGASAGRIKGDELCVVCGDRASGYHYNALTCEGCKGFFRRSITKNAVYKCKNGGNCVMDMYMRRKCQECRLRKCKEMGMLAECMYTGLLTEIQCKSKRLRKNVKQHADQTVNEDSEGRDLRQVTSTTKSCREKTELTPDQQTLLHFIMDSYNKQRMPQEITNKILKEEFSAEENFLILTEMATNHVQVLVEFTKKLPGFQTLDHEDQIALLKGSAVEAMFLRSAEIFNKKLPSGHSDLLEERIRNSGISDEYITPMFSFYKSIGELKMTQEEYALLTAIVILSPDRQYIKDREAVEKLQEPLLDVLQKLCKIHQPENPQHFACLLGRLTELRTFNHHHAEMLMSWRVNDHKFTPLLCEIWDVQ
Sequence of Peroxisome proliferator-activated receptor gamma (Homo sapiens) (P37231 whole entry, looked up): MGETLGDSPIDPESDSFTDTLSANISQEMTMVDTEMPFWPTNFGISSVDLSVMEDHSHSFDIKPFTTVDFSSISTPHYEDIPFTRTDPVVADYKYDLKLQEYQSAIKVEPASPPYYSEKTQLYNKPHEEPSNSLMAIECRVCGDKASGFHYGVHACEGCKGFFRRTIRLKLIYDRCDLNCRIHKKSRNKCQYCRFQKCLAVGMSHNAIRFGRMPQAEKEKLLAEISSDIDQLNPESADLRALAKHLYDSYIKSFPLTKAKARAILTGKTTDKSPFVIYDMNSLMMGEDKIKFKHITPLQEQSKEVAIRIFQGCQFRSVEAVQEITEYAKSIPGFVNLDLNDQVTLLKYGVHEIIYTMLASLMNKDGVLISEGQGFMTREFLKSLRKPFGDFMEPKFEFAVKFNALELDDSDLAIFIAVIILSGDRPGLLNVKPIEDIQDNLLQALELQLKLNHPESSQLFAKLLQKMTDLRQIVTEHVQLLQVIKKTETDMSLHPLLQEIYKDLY

For `Nc1c(Br)cc([N+](=O)[O-])cc1[N+](=O)[O-]`, the Potency entry in test [1], in [2], in test [3], in [4] and in [11] was “inactive” throughout. Also, the activation in test [5] was 0.276% (inactive). Moreover, the result in [6] and in test [8] was inactive. Besides, in [7], the max response was 33.6%. The Potency is 37.6 µM (active) in [9] and 21.1 µM (active) in [10].

As for `Oc1cc(Cl)c(Cl)c(Cl)c1`, the Potency is 31.6 µM (active) in [12], 23.7 µM (active) in [9], 33.5 µM (active) in test [10] and 13.3 µM (active) in [11]. Besides, the activation in test [5] is 3.7% (inactive). Besides, the Potency result in test [13] is “inactive”.

Regarding `C=CC(=O)OCCO`, the Potency in [14] was > 92 µM (inactive); in [1], 31.6 µM (active); in test [9], 37.6 µM (active). Moreover, the Potency entry in [12], in test [15], in test [10] and in test [13] was “inactive” each time. Besides, the max response in test [7] is -1.31%; in test [16] it was 11.3% (inactive). Moreover, the compound was classed as inactive in test [8]. The activity change % (negative = inhibition) in test [17] was 12.5% (inactive).

`CN(C)c1ccc(N=Nc2ccccc2)cc1`: the Potency entry in [15], in test [18] and in [2] was “inactive” throughout. The activation in test [5] is -4.32% (inactive). In addition, the result in test [6] and in test [8] was inactive. Moreover, the max response in [7] was -40.3%. In addition, in test [17], the activity change % (negative = inhibition) was -4.36% (inactive). In addition, the Potency in test [9] was 37.6 µM (active).

On to `BrCC(Br)(Br)Br`, for which the Potency was 12.6 µM (active) in test [18] and 29.8 µM (active) in test [9]. For the same compound, the Potency result in [3], in [4] and in test [10] was “inactive” each time. In addition, the activation in test [5] was -2.57% (inactive). Also, the activity change % (negative = inhibition) in test [17] was -15.5% (inactive).

Consider `Clc1ccc(C(c2ccccc2Cl)C(Cl)(Cl)Cl)cc1` (configuration not stated), for which the Potency in [14] is > 92 µM (inactive); in [9], 75 µM (active) and 61.1 µM (active). Moreover, the Potency result in [15], in test [19], in [20] and in [13] was “inactive” each time. Besides, the result in [6] was inactive. The max response in test [16] is -26% (inactive).

In the case of `O=[N+]([O-])c1cccc(CCl)c1`, the Potency is > 92 µM (inactive) in [14], 42.2 µM (active) in [9] and 33.5 µM (active) in test [11]. Further, the Potency result in test [12], in [15], in test [10] and in test [13] was “inactive” throughout. Also, the activity change, negative = cytotoxicity in test [1] is -132% (active). Further, the activity change % (negative = inhibition) in [17] is -16.3% (inactive).

Take `c1ccc2c(c1)ccc1cc3c(ccc4ccccc43)cc12`: the Potency in test [9] is 2.37 µM (active).

Consider `c1ccc2c(c1)-c1cccc3c1c-2cc1ccccc13`, for which, in test [3], the Potency result was “inactive”. Also, the Potency in test [9] was 10.6 µM (active) and 6.11 µM (active).

Consider `N#C/C=C/C#N`, for which the Potency is > 92 µM (inactive) in test [14]; 50.1 µM (active) in test [15]; 31.6 µM (active) in test [19]; 15.8 µM (active) in [2]; 37.6 µM (active) in test [9]; 23.7 µM (active) in test [11]. Further, the activity change, negative = cytotoxicity in test [1] is -156% (active). Further, the Potency result in test [3] is “inactive”. Also, the outcome in test [6] was inactive. In test [17], the activity change % (negative = inhibition) is -13.1% (inactive).

For `[C-]1=CC=CC1.[C-]1=CC=CC1.[Cl-].[Cl-].[Ti+4]`, the activity change, negative = cytotoxicity in test [1] is -86.5% (active).

Turning to `Oc1cc(Cl)c(Cl)c(Cl)c1Cl`, the Potency in test [12] was 31.6 µM (active); in [9], 11.9 µM (active); in test [11], 23.7 µM (active). For the same compound, the Potency result in [15], in [19], in test [2] and in test [13] was “inactive” each time.
